EWS-Fli block: EWS/Fli-driven NR0B1 reporter inhibitors, primary screen, A673 cells, NR0B1 luciferase, luminescence, MLPCN library; viability-normalised; inhibition, % at 12.6 µM; 350,000 compounds, 0.67% hits; AID 651661, 2012;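 active = mean inhibition of at least 50% after viability correction, with every replicate also passing that limit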;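 also: firefly luciferase signal divided by Alamar Blue viability fluorescence both relative to DMSO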
LMP1 NFkB inh: EBV LMP1-driven NF-kappaB luciferase reporter inhibitors, primary screen, cell-based, luminescence, single point | LMP1-induced NF-kappaB luciferase reporter cells | 350,000 compounds, 0.69% hits | inhibition, % at 12.5 µM; in the data active = inhibition above about 41%;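 also: 0% = neutral control wells and 100% = reference inhibitor control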
LGR2 antag: inhibitors of bursicon-induced LGR2 CRE-luciferase signal, primary screen, cell-based, HEK293, CRE-luciferase reporter, bursicon stimulation. bursicon-stimulated, 4 h. inhibition, % at 9.99 µM. 380,000 compounds, 0.35% hits;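 active = drop in luminescence signal, shown as inhibition above about 50% in the replicate tests, limit read from the data, passing the limit was not always enough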;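 also: agonist challenge used bursicon conditioned medium at about half maximal strength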
PGC1a acetyl inh: inhibitors of PGC1a acetylation signal, primary screen, cell-based, U2OS, AlphaScreen, inhibitor mode; AlphaScreen anti-acetyl-lysine; with virally co-expressed GCN5 acetyltransferase; inhibition, % at 15.6 µM; 350,000 compounds, 0.17% hits; AID 651687, 2012;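 active = every replicate shows inhibition of at least 40%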;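 also: 0% = neutral control wells and 100% = positive control wells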
TRPM1 prom inh: inhibitors of MITF-dependent TRPM1 promoter reporter, primary screen, cell-based, SK-MEL-5, single point, luciferase; SK-MEL-5 TRPM1 promoter luciferase, 24 h; inhibition, % at 12.5 µM; 330,000 compounds, 0.83% hits; AID 488899, 2010;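 active = mean inhibition across replicates of 60% or more, whatever share of single replicates reaches that level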
PAX8 reporter: inhibitors of PAX8-driven TPO luciferase reporter, primary screen, RMG-I cells, single concentration | SteadyGlo, 24 h | inhibition, % at 12.6 µM | 360,000 compounds, 1.2% hits | AID 652154, 2013;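 active = mean replicate inhibition at least 60% with every replicate also reaching 60%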;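 also: luciferase light reporting Pax8 driven TPO promoter activity; plate controls were median of neutral control wells for no effect and mitoxantrone controls for full effect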
An asterisk follows results filed as active. Sampled rows, rich in hits. Any-hit rate of the full collection: about 2.2%.

COC(=O)Nc1sc2c(c1C(=O)NCc1ccco1)CCCC2 was read as LMP1 NFkB inh 56*, PGC1a acetyl inh -9 and TRPM1 prom inh -5.
O=C(Nc1ccc2nc3n(c(=O)c2c1)CCCCC3)c1c(F)ccc([N+](=O)[O-])c1F was read as LMP1 NFkB inh 80*, LGR2 antag 0, TRPM1 prom inh 97* and PAX8 reporter 72*.
Screening C[C@@H]1CN([C@@H](C)CO)C(=O)Cc2cc(NC(=O)C3CC3)ccc2O[C@H]1CN(C)S(=O)(=O)c1ccc(Cl)cc1 returned EWS-Fli block -8, LGR2 antag 5, PGC1a acetyl inh -3 and PAX8 reporter 8.
`Oc1ccc(F)c2cccnc12` gave EWS-Fli block 8, LMP1 NFkB inh -8, LGR2 antag -4, PGC1a acetyl inh 14, TRPM1 prom inh 10 and PAX8 reporter 94*.
`C[C@@H]1CCCCO[C@@H](CN(C)Cc2ccc(Cl)c(Cl)c2)[C@H](C)CN([C@H](C)CO)C(=O)c2cc(NS(=O)(=O)c3ccc(Cl)cc3)ccc2O1` gave EWS-Fli block 25, LGR2 antag 6, PGC1a acetyl inh 31 and PAX8 reporter 102*.
For CSc1ccc(/C=C/C(=O)Nc2ccccc2)cc1 the results were EWS-Fli block 5, LMP1 NFkB inh 0, LGR2 antag 77*, TRPM1 prom inh -47 and PAX8 reporter -38.
Cc1ccsc1/C=C1\SC(N)=NC1=O was read as LMP1 NFkB inh 50*, PGC1a acetyl inh -18 and TRPM1 prom inh -4.
CN(C)c1cccc(/C=C(\C#N)c2ccccc2)c1 was read as EWS-Fli block 55*, LMP1 NFkB inh -36, LGR2 antag 12, PGC1a acetyl inh 4, TRPM1 prom inh -34 and PAX8 reporter -51.
Screening COc1ccc(Nc2nc(N)nc(CN3CCOCC3)n2)cc1 returned LMP1 NFkB inh 4, PGC1a acetyl inh -7 and TRPM1 prom inh 12.
Screening NC(=O)c1ccsc1NC(=O)c1ccc([N+](=O)[O-])o1 returned EWS-Fli block 58*, LMP1 NFkB inh -13, LGR2 antag -22, PGC1a acetyl inh 7, TRPM1 prom inh 67* and PAX8 reporter 89*.
`CC(=O)NS(=O)(=O)c1ccc(NC(=O)COc2ccc(C(=O)c3ccccc3)cc2)cc1` gave EWS-Fli block 3, LMP1 NFkB inh -9, LGR2 antag 0, TRPM1 prom inh 4 and PAX8 reporter 75*.
For C[C@@H]1CN([C@@H](C)CO)C(=O)Cc2cc(NC(=O)c3ccncc3)ccc2O[C@H]1CN(C)Cc1ccc(C(=O)Nc2ccccc2N)cc1 the results were EWS-Fli block 28, LGR2 antag 4, PGC1a acetyl inh 6 and PAX8 reporter -23.
`O=c1oc2ccccc2cc1-c1cn2ccccc2n1` gave EWS-Fli block 85*, LMP1 NFkB inh 68*, LGR2 antag 71*, PGC1a acetyl inh -10, TRPM1 prom inh 81* and PAX8 reporter 71*.
For N#C[C@H]1[C@@H](c2ccc(C#CCC3CCCC3)cc2)[C@H](CO)N1C(=O)c1ccccn1 the results were EWS-Fli block 2, LGR2 antag 5, PGC1a acetyl inh -10 and PAX8 reporter 14.
O=C(C[C@H]1CC[C@H]2[C@@H](COC[C@@H](O)CN2Cc2ccc(Oc3ccccc3)cc2)O1)N1CCc2ccccc2C1 was read as EWS-Fli block 45, PGC1a acetyl inh -14 and PAX8 reporter 105*.
CC(=O)N1CC2(C1)[C@@H](c1ccccc1)[C@@H](CO)N2Cc1cc(F)ccc1F was read as EWS-Fli block 4, LGR2 antag -2, PGC1a acetyl inh -5 and PAX8 reporter -13.
CCN(CC)CCOC(=O)/C=C/c1ccccc1 was read as EWS-Fli block 1, LMP1 NFkB inh 1, LGR2 antag -3, TRPM1 prom inh -103 and PAX8 reporter -7.
Screening O=C(NCCc1ccccc1)[C@@H]1[C@@H](CO)[C@@H]2Cn3c(ccc(-c4ccccc4)c3=O)[C@H]1N2 returned EWS-Fli block -20, LGR2 antag 2, PGC1a acetyl inh 5 and PAX8 reporter -5.
Screening CCCNC(=O)N1CC2(CCN(S(=O)(=O)CC)CC2)c2c(n(C)c3cc(OC)ccc23)[C@H]1CO returned EWS-Fli block 4, LGR2 antag -11 and PGC1a acetyl inh -10.
CN1CCc2c(sc(NC(=O)c3ccco3)c2C(N)=O)C1 was read as EWS-Fli block -27, LMP1 NFkB inh -5, LGR2 antag 11, PGC1a acetyl inh 3, TRPM1 prom inh -12 and PAX8 reporter -31.
`C[C@@H]1CCCCO[C@@H](CN(C)C(=O)c2ccccc2)[C@H](C)CN([C@@H](C)CO)C(=O)c2cc(NC(=O)Cc3ccccc3)ccc2O1` gave EWS-Fli block 3, LGR2 antag 3, PGC1a acetyl inh -1 and PAX8 reporter 3.
Screening Cc1ccc(S(=O)(=O)Nc2ccc3c(c2)C(=O)N([C@H](C)CO)C[C@H](C)[C@H](CN(C)Cc2ccc(C(F)(F)F)cc2)OCCCC[C@@H](C)O3)cc1 returned EWS-Fli block 1, LGR2 antag -7, PGC1a acetyl inh 14 and PAX8 reporter 25.
For S=C(NN=C1C2CC3CC(C2)CC1C3)Nc1ccccc1 the results were LMP1 NFkB inh 65*, PGC1a acetyl inh -11 and TRPM1 prom inh -16.
CN1CCN(c2ccc(NC(=O)c3cc4ccccc4o3)cc2)CC1 was read as EWS-Fli block -24, LMP1 NFkB inh -10, LGR2 antag -19, TRPM1 prom inh 1 and PAX8 reporter -126.

Screens from PubChem BioAssay.
